# Measured values from patent US20210230599, “STEM-LOOP COMPOSITIONS AND METHODS FOR INHIBITING INTERLEUKIN-8” (VITRISA THERAPEUTICS, INC., published 2021).
# Biological target: Interleukin-8 (IL8, CXCL8), C-terminal His-tagged (Homo sapiens, UniProt P10145 SEQ:1-72)
# Test: competition; competition TR-FRET
# Settings: tags: C-terminal 6xHis (Sino Biological); ssRNA; 2'-F G, 2'-OMe A/C/U, 5' C6NH2, 3' idT
# Description: Activity of each of these variants were tested using a time resolved competition TR-FRET assay in which the labeled parent Aptamer 3 was competed with increasing concentrations of unlabeled variants for binding to IL8 (FIG. 14). Briefly, 2-fold dilutions of thermally equilibrated aptamers were made in TR-FRET Buffer (50 mM MOPS, pH 7.4, 125 mM NaCl, 5 mM KCl, 50 μM CHAPS, 0.1 mg/mL BSA, 1 mM CaCl₂, and 1 mM MgCl₂). 5 μL of aptamer or control solution was added to 5 μl mix of 10 nM C-terminal His-tagged-IL8, 60 nM ALEXA FLUOR® 647-labeled Aptamer, and 5 nM anti-His-Eu (Perkin Elmer) in a black wall low volume 384 well plate (Greiner). For control, 5 μl of 1000-fold excess of unlabeled parent aptamer or 5 μl TR-FRET buffer alone was added to the mix of ALEXA FLUOR® 647-labeled aptamer, His-IL8, and anti-His-Eu. The plate was covered with a plate seal and subsequently incubated in the dark for 1 hour at room temperature. The plate was read on a Biotek CYTATION™ 5 plate reader. […]
# To better understand the sequence requirements and confirm the stem structures of members of the Aptamer 8 family as determined from sequence covariation analysis from both the primary and secondary (degenerate) selections, a series of variants which included mutations and deletions to the predicted stems (Tables 45 and 46) were synthesized and screened. […]
row,Sequence,binding signal [fold worse than Aptamer 8]
1,CGGUGGGAAAUGUGAGAUGGGUUACCG,~2.5
2,CGGCGGGAAAUGUGAGAUGGGUUGCCG,~2.5
